# Reference: PubChem BioAssay AID588453 (National Center for Advancing Translational Sciences (NCATS), 2011)
# Out of some 390,000 compounds screened, about 4,000 (1%) were called active. Inconclusive results (about 4%) are left out. Calls come from the whole dose curve; as a rule, active = well fitted inhibition curve with a large enough effect; inconclusive = small, poorly fitted or top-dose-only effect; inactive = no such curve, though single readings can be large or run the other way. The list comes from a sample in which actives are over-represented; it also holds similar structures and randomly drawn compounds.
# Biological target: Thioredoxin reductase 1, cytoplasmic (Rattus norvegicus) (UniProt O89049)
# Assay: qHTS Assay for Inhibitors of Mammalian Selenoprotein Thioredoxin Reductase 1 (TrxR1): qHTS; note: nearly all actives have a fitted effect of over 65% in size
# Conditions: recombinant rTrxR1, NADPH fluorescence consumption, selenite substrate; series mostly up to 114 µM; activity change, negative = inhibition: at the top concentration
# Summary of the method: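 Rat TrxR1 (90 nM in the dispensed reagent) was pre-reduced with 400 uM NADPH for 5 min at room temperature, then incubated with compound for 15 min. After 400 uM selenite was added, NADPH fluorescence (Ex 340/Em 450 nm) was followed for 8 min.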
# % is set by controls: 0 for no effect and ±100 for the full control effect; potency is the fitted concentration of half-maximal effect.
# Chain of Thioredoxin reductase 1, cytoplasmic (Rattus norvegicus) (O89049 whole entry, looked up): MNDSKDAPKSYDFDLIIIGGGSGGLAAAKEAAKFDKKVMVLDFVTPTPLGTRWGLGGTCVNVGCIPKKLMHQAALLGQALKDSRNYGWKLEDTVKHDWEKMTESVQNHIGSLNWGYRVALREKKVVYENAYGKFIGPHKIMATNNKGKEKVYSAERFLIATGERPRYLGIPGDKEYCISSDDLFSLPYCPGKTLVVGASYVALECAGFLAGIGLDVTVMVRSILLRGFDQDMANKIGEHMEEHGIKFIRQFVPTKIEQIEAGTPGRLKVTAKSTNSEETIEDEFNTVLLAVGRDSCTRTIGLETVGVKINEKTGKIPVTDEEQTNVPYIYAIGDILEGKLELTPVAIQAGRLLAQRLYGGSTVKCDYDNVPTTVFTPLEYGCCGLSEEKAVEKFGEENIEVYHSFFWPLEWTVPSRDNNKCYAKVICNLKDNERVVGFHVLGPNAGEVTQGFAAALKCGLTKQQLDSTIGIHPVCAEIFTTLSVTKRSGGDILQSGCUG
Compound,"activity change, negative = inhibition",Potency
Cc1cc(NC(=O)CCC(=O)N(CC(=O)NC2CCCC2)c2ccc(F)cc2)no1,27.1% [at 57.1 µM] (inactive),
Cc1ccc(C)n1-c1ccncc1,-10.9% (inactive),
N#Cc1ccc[n+](CC(=O)c2ccc(F)cc2)c1,-15.1% (inactive),
NS(=O)(=O)c1ccc(NC(=O)C(=O)Nc2ccc3nc4n(c(=O)c3c2)CCCCC4)cc1,10.6% (inactive),
OC(Cc1ccc2ccccc2n1)c1ccc(Cl)c(Cl)c1 (centres undefined),24.6% [at 0.0914 µM] (inactive),
O=C(NC(=S)Nc1ccccc1C(=O)O)c1ccc(-c2ccc(Br)cc2)o1,,44.7 µM (active)
CCCCNc1ccc(-c2nc(-c3ccncc3)no2)cc1[N+](=O)[O-],-3.02% (inactive),
CN(C)c1cccc(C(=O)Nc2nc3ccc(S(=O)(=O)NC(C)(C)C)cc3s2)c1,13.9% [at 57.1 µM] (inactive),
CCc1ccc(NC(=O)C2CCCN2S(=O)(=O)c2ccc3nc(-c4ccccc4)[nH]c3c2)cc1 (centres undefined),5.83% (inactive),
COC(=O)c1ccccc1NC(=S)NC(=O)c1ccccc1F,,25.1 µM (active)
COc1cc(NC(=O)CN2CCN(S(=O)(=O)c3ccc(Br)cc3)CC2)cc(OC)c1,,inactive
Cc1ccc(C2C(C#N)C(C#N)N3CCCN23)cc1 (centres undefined),,22.4 µM (active)
CNC(=O)NC(=O)CSc1nnc(-c2ccc(F)cc2)n1CC1CCCO1 (centres undefined),22.1% [at 57.1 µM] (inactive),
Cc1ccc(Cn2c(=O)n(Cc3nc(-c4ccccc4)no3)c(=O)c3cc4c(cc32)OCO4)cc1,6.4% (inactive),
CCCCCCCC(=O)NC(Nc1ccccc1OC)C(Cl)(Cl)Cl (centres undefined),7.59% (inactive),
Brc1ccc(C2=CC(c3ccco3)n3ncnc3N2)cc1 (centres undefined),,39.8 µM (active)
CC(=O)Nc1ccc(N2C(=O)CC(Sc3nccc(C)n3)C2=O)cc1 (centres undefined),33.8% (inactive),
CCOc1cc2[nH]c(=S)n(Cc3ccc(C(=O)N4CCN(C)CC4)cc3)c(=O)c2cc1OCC,10.9% (inactive),
CCOc1cccc(C(=O)Nc2nnc(S(=O)(=O)N(C)c3ccc(C)cc3)s2)c1,20.4% (inactive),
CCCS(=O)(=O)c1ncc(Cl)c(C(=O)Nc2scc(-c3ccccc3)c2C(=O)OCC)n1,,4.47 µM (active)
CCOc1cc(CNC(=O)c2sc3ncnc(N(C)C4CCCCC4)c3c2C)ccc1OC,16.5% [at 57.1 µM] (inactive),
COc1ccc(N2C(=O)CC(N3CCC(C(N)=O)CC3)C2=O)cc1 (centres undefined),,50.1 µM (active)

Compound,"activity change, negative = inhibition",Potency
CCOC(=O)c1scc(-c2ccc(C)cc2)c1S(=O)(=O)Nc1cc(C)ccc1C,18.8% [at 57.1 µM] (inactive),
CC1CCCN(Cc2c(O)ccc3c(=O)c(Oc4ccc(C(C)(C)C)cc4)c(C(F)(F)F)oc23)C1 (centres undefined),7.62% (inactive),
O=C1COc2ccc(-c3csc(-c4ccc(Cl)cc4)n3)cc2N1,,inactive
O=C(COc1ccccc1)OCc1cc(=O)n2nc(-c3cccs3)sc2n1,18% [at 57.1 µM] (inactive),
Cc1ccccc1-n1nc(C)c2c1N=C1C(Cl)=CC(Cl)=CN1C2c1ccc(C(=O)O)cc1 (centres undefined),,12.6 µM (active)
C1=C(N2CCOCC2)/C(=C/c2nc3ccccc3[nH]2)CC1,,15.8 µM (active)
CN(C)Cc1cn(-c2ccccc2)nc1-c1ccccc1,13.8% (inactive),
O=C(CCl)N(Cc1cccc([N+](=O)[O-])c1)c1cccc(Cl)c1,,7.94 µM (active)
Cc1ccc(Cn2cnc3c(cnn3C(C)(C)C)c2=O)c(F)c1,17.2% (inactive),
Cc1cc(C)c2c(NC(=O)C3CC3)nn(C)c2n1,39% (inactive),
Cc1cccc(-n2ccnc2SCC(=O)Nc2cccc3ccccc23)c1C,12.3% [at 57.1 µM] (inactive),
Cn1c(=O)c2cn(-c3cccc4ccccc34)cc2n(C)c1=O,-9.19% (inactive),
O=C(/C=C/c1ccco1)NC(=S)N1CCCCC1,,28.2 µM (active)
NCCCC[C@@H]1NC(=O)[C@H](CCC(=O)O)NC(=O)c2cc([N+](=O)[O-])cc(I)c2NCC[C@@H](C(N)=O)NC1=O,-14.4% (inactive),
COC(=O)c1nc(NC(=O)c2ccccc2)n[nH]1,,56.2 µM (active)
Cc1csc[n+]1CCC1CCCCC1,35.2% (inactive),
COc1ccc(-c2nc(SCC(=O)N3CCCCC3C)n[nH]2)cc1 (centres undefined),8.31% [at 57.1 µM] (inactive),
CCCCNC(=O)Cn1c(SCc2cccc(Cl)c2)nc2ccncc21,12.1% (inactive),
OC(CBr)CN1CCCCC1 (centres undefined),-14.4% (inactive),
Cc1ccc(-n2c(=O)cc(N3CCN(Cc4ccccc4)CC3)[nH]c2=O)cc1,-31.5% (inactive),
CC(C)(C)N1CC(c2nc3ccccc3n2Cc2ccc(F)cc2)CC1=O (centres undefined),6.6% (inactive),
Cc1ccc(NC(=O)Cn2nnc3sc4c(c3c2=O)CCC(C)C4)cc1 (centres undefined),6.32% [at 57.1 µM] (inactive),

Compound,"activity change, negative = inhibition",Potency
C[C@@H]1NC(=O)c2cc([N+](=O)[O-])cc(F)c2NCCC[C@@H](C(N)=O)NC(=O)[C@H](CC(N)=O)NC1=O,-7.55% (inactive),
CC(=O)N(CN1C(=O)C2C3C=CC(C3)C2C1=O)c1cccc(Cl)c1 (centres undefined),9.83% [at 11.4 µM] (inactive),
O=C(O)/C(=C/c1cccnc1)NC(=O)c1ccccc1,-10.9% (inactive),
COc1cccc(N2CCN(C3CC(=O)N(c4ccc(Cl)cc4)C3=O)CC2)c1 (centres undefined),-8.08% (inactive),
C=CC1=C(C(=O)O)N2C(=O)[C@@H](NC(=O)/C(=N/OCC(=O)O)c3csc(N)n3)[C@H]2SC1,-2.23% (inactive),
Cc1ccccc1CN1CCN(CC(=O)NCc2ccccn2)C1=O,2.68% (inactive),
Cc1c(CCO)sc[n+]1CC(=O)c1ccc2ccccc2c1,14% (inactive),
O=C(NNC1CC(=O)N(c2cccc(Cl)c2)C1=O)c1cccnc1 (centres undefined),-9.32% (inactive),
COc1cccc(N2CC(NC(=O)/C=C\c3ccccc3)CC2=O)c1 (centres undefined),9.26% [at 57.1 µM] (inactive),
CCOC(=O)Nc1ccc2c(c1)N(C(=O)CCCl)c1ccccc1[S@]2=O,,50.1 µM (active)
CN(C)c1ccc(C=Nc2ccc(/C=C/c3ccnc4ccccc34)cc2)cc1,-22.1% (inactive),
Cc1cccc(-n2ncc(C(=O)N3CCC(C)CC3)c2C2CCN(C(=O)OC(C)(C)C)CC2)c1,29.8% (inactive),
Cc1[nH]c2ccccc2c1C(=O)C(=O)N(C)c1ccccc1,14.2% (inactive),
COC(=O)C1=C(C(=O)OC)[C@@H]2N(Cc3ccccc3)c3ccccc3[C@@]23C[C@@H](C(=O)OC)N(S(=O)(=O)c2ccc(C(F)(F)F)cc2)C3=N1,-11.6% (inactive),
CCCCS(=O)(=O)c1oc(-c2cccs2)nc1S(=O)(=O)c1ccccc1,,0.447 µM (active)
CC1CCCCN1Cc1c(O)ccc2c(=O)c(-c3cccc(Cl)c3)c(C(F)(F)F)oc12 (centres undefined),-4.93% (inactive),
CCOc1ccc(C(=O)N2CCN(CCc3ccccn3)CC2)cc1,13.2% (inactive),
Cc1ccccc1N(C(=O)CNC(=O)c1cccs1)C(C(=O)NC1CCCC1)c1ccncc1 (centres undefined),14.1% (inactive),
CCOC(=O)c1ccc(NC2=CC(c3ccc(OCC)cc3)N(c3ccc(C(=O)OCC)cc3)C2=O)cc1 (centres undefined),6.64% (inactive),
CCC(=O)Nc1cccc(-c2nc3cc(C)ccc3o2)c1,34.9% [at 57.1 µM] (inactive),
